Measurements: PubChem BioAssay (EPA / NIEHS)
Inconclusive results are not listed. Activity calls are given as the source filed them. Rule for the calls: active = hit-call score of the fitted dose curve at least 0.9, where 1 is the maximum; inconclusive = response in the unintended direction; inactive = score below 0.9.

Assays:
[1] = biological target: Mitogen-activated protein kinase 3 (Homo sapiens) (UniProt P27361); experiment: NVS_ENZ_hMAPK3: NovaScreen (NVS) Enzymatic Assay for human Mitogen-Activated Protein Kinase 3 (MAPK 3) (AID 2283177)
Chain of Mitogen-activated protein kinase 3 (Homo sapiens) (P27361 whole entry, looked up): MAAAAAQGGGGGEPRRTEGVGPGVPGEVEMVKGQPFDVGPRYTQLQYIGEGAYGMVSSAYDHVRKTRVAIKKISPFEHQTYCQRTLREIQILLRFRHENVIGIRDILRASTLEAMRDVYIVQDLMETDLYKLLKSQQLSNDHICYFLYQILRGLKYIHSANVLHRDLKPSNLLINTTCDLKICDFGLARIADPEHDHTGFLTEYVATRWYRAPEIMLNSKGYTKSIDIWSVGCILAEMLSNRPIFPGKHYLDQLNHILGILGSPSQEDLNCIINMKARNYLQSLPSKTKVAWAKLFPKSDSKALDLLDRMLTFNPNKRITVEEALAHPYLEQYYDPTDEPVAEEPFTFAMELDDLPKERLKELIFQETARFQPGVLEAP
Outline: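 Chemicals were first tested in duplicate at 25 uM, with hits re-run as concentration series (max 50 uM). Recombinant enzyme activity, measured 1 h post-dose in a cell-free format, was read by fluorescence/mobility shift relative to DMSO.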

[2] = biological target: human Matrix Metalloproteinase-7 (MMP7), MMP7 (gene 4316) (UniProt P09237); experiment: NVS_ENZ_hMMP7: NovaScreen (NVS) Enzymatic Assay for human Matrix Metalloproteinase-7 (MMP7) (AID 2283183)
Chain of human Matrix Metalloproteinase-7 (MMP7), MMP7 (gene 4316) (P09237 whole entry, looked up): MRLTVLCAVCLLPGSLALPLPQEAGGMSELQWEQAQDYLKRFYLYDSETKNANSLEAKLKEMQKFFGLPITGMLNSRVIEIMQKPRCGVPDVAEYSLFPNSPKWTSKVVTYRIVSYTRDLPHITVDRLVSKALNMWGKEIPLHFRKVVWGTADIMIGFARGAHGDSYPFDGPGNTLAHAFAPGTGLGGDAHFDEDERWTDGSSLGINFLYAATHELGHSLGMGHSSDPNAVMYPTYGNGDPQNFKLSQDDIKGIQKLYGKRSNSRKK
Description: NVS_ENZ_hMMP7 is a biochemical, single-readout assay that uses extracted gene-proteins in a cell-free assay. Measurements were taken 1 hour after chemical dosing in a 96-well plate.NVS_ENZ_hMMP7 is one of one assay component(s) measured or calculated from the NVS_ENZ_hMMP7 assay. It is designed to make measurements of enzyme activity, a form of enzyme reporter, as detected with fluorescence intensity signals by Fluorescence technology.Data from the assay component NVS_ENZ_hMMP7 was analyzed into 1 assay endpoint. This assay endpoint, NVS_ENZ_hMMP7, was analyzed in the positive analysis fitting direction relative to DMSO as the negative control and baseline of activity. Using a type of enzyme reporter, loss-of-signal activity can be used to understand changes in the enzymatic activity as they relate to the gene MMP7. Furthermore, this assay endpoint can be referred to as a primary readout, because this assay has produced multiple assay endpoints where this one serves a enzymatic activity function. To generalize the intended target to other relatable targets, this assay endpoint is annotated to the protease intended target family, where the subfamily is matrix metalloproteinase.
(§1) Binding assays used specific radioligands (tritiated, iodinated) with non-radioactive competitive displacement ligands in agonist or antagonist protocols (as indicated) and various reference compounds and inhibitors to titrate specific binding to receptors and transporters. Most enzyme assays (CYPs, kinases, phosphatases, proteases, HDACs) used recombinant protein and specific substrates (fluorescence mostly, some colorimetric and radioactive) and inhibitors, followed by a biochemical separation of substrate and product. All assays for the biochemical HTS were initially run in duplicate at a single concentration (10 uM for CYP450 assays and 25 uM for all others). Assay-chemical combinations meeting a pre-defined threshold (e.g., 30% inhibition and other criteria defined below) were then run in singleton concentration-response format with maximum concentration of 20 uM for CYPs and 50 uM for all others. Each assay was run with positive and negative controls, and concurrent controls on every plate. The follow-up (secondary) screen tested active chemical-pairs in concentration series, as well as a few additional assays not tested in the primary screen, some selected negative inactives, and several cases re-run in the concentration series for confirmatory purposes.

[3] = biological target: human Mitogen-Activated Protein Kinase 1 (MAPK 1), MAPK1 (gene 5594) (UniProt P28482); experiment: NVS_ENZ_hMAPK1: NovaScreen (NVS) Enzymatic Assay for human Mitogen-Activated Protein Kinase 1 (MAPK 1) (AID 2283175)
Chain of human Mitogen-Activated Protein Kinase 1 (MAPK 1), MAPK1 (gene 5594) (P28482 whole entry, looked up): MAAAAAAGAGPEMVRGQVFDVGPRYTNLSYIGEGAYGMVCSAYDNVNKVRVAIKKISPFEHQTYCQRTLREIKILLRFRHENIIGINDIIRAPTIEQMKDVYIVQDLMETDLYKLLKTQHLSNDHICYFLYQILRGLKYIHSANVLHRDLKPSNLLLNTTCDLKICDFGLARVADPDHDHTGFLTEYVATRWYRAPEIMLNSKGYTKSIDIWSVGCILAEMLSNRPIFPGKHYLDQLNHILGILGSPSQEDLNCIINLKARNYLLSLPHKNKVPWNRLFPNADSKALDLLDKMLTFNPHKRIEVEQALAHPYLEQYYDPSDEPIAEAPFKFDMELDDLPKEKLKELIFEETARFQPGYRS
Outline: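 Cell-free recombinant human MAPK1 enzymatic assay, fluorescence/electrophoretic mobility shift read at 1 h; loss of signal vs DMSO. Primary screen in duplicate at 25 uM; actives (e.g. ≥30% inhibition) run as concentration-response up to 50 uM.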

[4] = biological target: human Matrix Metalloproteinase-1 (MMP1), MMP1 (gene 4312) (UniProt P03956); experiment: NVS_ENZ_hMMP1: NovaScreen (NVS) Enzymatic Assay for human Matrix Metalloproteinase-1 (MMP1) (AID 2283181)
Chain of human Matrix Metalloproteinase-1 (MMP1), MMP1 (gene 4312) (P03956 whole entry, looked up): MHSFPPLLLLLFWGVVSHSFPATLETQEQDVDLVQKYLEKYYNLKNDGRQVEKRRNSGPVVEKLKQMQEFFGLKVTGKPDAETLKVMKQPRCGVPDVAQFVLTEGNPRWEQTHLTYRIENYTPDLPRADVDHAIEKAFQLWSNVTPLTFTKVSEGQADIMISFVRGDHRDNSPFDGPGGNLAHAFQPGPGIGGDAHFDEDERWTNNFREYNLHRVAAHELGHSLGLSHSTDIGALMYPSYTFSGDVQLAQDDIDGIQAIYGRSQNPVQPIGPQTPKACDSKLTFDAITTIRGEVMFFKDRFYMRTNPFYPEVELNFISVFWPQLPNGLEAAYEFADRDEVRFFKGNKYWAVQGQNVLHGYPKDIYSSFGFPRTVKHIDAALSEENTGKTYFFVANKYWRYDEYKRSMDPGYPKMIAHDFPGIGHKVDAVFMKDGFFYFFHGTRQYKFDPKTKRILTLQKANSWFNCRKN
Outline: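 Cell-free fluorescent substrate assay of human MMP1, read after 1 h. A single 25 uM duplicate screen was followed by concentration series to a maximum of 50 uM for actives meeting threshold; inhibition analysed against DMSO baseline.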

[5] = biological target: Collagenase 3 (Homo sapiens) (UniProt P45452); experiment: NVS_ENZ_hMMP13: NovaScreen (NVS) Enzymatic Assay for human Matrix Metalloproteinase-13 (MMP13) (AID 2283182)
Outline: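 Recombinant MMP13 cleaving fluorescent substrate, cell-free, measured 1 h after dosing. Primary duplicate screen at 25 uM; actives tested in concentration-response up to 50 uM; loss of signal relative to DMSO.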

[6] = biological target: human Matrix Metalloproteinase-2 (MMP2), MMP2 (gene 4313) (UniProt P08253); experiment: NVS_ENZ_hMMP2: NovaScreen (NVS) Enzymatic Assay for human Matrix Metalloproteinase-2 (MMP2) (AID 2283184)
Chain of human Matrix Metalloproteinase-2 (MMP2), MMP2 (gene 4313) (P08253 whole entry, looked up): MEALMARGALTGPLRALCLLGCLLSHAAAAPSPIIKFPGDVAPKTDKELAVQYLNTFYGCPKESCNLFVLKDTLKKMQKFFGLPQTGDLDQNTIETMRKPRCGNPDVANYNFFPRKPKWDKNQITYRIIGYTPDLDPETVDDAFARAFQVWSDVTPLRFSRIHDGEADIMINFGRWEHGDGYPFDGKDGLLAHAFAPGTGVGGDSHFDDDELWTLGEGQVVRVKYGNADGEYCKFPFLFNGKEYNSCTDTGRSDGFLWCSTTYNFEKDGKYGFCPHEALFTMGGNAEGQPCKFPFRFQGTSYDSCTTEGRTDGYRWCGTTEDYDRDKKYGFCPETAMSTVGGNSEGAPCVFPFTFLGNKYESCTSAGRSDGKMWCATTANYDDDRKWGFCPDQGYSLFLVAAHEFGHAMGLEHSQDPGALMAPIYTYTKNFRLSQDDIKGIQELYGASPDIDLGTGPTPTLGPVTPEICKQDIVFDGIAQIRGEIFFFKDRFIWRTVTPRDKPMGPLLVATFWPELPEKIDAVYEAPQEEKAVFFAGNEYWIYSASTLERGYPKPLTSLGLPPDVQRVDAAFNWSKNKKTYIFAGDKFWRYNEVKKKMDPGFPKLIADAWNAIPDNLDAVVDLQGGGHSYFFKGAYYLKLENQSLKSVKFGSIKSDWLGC
Outline: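 Compounds first screened in duplicate at a single 25 uM, with actives followed up in concentration series. Recombinant human MMP2 cleaves a fluorogenic substrate; fluorescence taken at 1 h, inhibition fitted relative to DMSO.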

[7] = biological target: human Matrix Metalloproteinase-3 (MMP3), MMP3 (gene 4314) (UniProt P08254); experiment: NVS_ENZ_hMMP3: NovaScreen (NVS) Enzymatic Assay for human Matrix Metalloproteinase-3 (MMP3) (AID 2283185)
Chain of human Matrix Metalloproteinase-3 (MMP3), MMP3 (gene 4314) (P08254 whole entry, looked up): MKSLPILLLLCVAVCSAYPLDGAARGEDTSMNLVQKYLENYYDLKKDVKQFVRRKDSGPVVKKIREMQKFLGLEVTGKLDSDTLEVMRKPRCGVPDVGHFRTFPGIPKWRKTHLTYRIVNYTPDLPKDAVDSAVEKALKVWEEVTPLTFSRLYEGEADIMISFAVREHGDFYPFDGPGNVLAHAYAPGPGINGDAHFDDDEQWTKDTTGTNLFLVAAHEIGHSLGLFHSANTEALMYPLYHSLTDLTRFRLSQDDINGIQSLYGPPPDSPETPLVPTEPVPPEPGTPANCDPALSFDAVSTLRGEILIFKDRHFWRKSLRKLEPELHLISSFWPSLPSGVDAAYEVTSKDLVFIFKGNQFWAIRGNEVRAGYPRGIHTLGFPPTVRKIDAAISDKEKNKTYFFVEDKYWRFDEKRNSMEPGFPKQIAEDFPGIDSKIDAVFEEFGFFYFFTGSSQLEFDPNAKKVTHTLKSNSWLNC
Outline: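 Fluorescent substrate turnover by recombinant MMP3 read after 1 h, signal loss scored against DMSO. Compounds first run in duplicate at 25 uM single dose, then actives confirmed by concentration series.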

[8] = biological target: human MET Proto-Oncogene, Receptor Tyrosine Kinase (MET), MET (gene 4233) (UniProt P08581); experiment: NVS_ENZ_hMet: NovaScreen (NVS) Enzymatic Assay for human MET Proto-Oncogene, Receptor Tyrosine Kinase (MET) (AID 2283180)
Chain of human MET Proto-Oncogene, Receptor Tyrosine Kinase (MET), MET (gene 4233) (P08581 whole entry, looked up): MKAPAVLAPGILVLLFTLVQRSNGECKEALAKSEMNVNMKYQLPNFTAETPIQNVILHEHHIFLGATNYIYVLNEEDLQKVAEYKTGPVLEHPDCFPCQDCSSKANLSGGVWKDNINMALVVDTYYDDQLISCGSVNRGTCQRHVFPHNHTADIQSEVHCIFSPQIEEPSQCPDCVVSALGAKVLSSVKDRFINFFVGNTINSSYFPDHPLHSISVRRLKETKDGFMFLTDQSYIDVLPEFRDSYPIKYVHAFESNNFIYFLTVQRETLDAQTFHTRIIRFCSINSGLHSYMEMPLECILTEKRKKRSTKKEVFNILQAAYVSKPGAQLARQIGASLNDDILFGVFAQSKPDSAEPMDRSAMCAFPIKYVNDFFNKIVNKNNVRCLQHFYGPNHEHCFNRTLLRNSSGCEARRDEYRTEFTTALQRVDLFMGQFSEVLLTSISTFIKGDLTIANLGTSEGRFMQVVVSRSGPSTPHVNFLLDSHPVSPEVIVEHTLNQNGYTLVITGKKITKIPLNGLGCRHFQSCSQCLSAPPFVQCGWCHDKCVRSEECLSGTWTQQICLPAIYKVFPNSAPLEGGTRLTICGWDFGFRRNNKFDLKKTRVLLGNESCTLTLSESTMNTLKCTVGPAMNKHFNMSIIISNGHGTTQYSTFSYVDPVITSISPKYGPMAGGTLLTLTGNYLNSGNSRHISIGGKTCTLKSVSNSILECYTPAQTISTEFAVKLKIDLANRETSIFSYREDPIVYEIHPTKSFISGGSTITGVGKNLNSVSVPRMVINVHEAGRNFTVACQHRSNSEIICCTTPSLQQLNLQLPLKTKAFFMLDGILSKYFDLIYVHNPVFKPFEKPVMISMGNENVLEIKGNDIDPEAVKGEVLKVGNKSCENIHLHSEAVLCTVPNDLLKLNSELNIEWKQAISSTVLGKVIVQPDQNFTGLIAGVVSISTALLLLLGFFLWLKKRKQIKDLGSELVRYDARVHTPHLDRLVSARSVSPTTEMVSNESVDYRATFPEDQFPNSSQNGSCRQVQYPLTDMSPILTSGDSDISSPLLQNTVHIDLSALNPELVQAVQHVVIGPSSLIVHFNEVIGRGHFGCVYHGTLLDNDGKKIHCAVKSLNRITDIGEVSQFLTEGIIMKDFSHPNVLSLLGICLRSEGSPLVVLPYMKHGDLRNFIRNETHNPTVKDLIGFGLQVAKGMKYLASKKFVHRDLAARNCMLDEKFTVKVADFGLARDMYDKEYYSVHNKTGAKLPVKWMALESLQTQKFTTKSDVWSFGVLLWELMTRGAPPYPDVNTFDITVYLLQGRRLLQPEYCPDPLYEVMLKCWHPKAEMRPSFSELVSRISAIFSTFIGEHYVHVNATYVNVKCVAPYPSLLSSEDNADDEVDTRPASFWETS
Description: NVS_ENZ_hMet is a biochemical, single-readout assay that uses extracted gene-proteins in a cell-free assay. Measurements were taken 1 hour after chemical dosing in a 384-well plate.NVS_ENZ_hMet is one of one assay component(s) measured or calculated from the NVS_ENZ_hMet assay. It is designed to make measurements of enzyme activity, a form of enzyme reporter, as detected with fluorescence intensity signals by Fluorescence and electrophoretic mobility shift technology.Data from the assay component NVS_ENZ_hMet was analyzed into 1 assay endpoint. This assay endpoint, NVS_ENZ_hMet, was analyzed in the positive analysis fitting direction relative to DMSO as the negative control and baseline of activity. Using a type of enzyme reporter, loss-of-signal activity can be used to understand changes in the enzymatic activity as they relate to the gene MET. Furthermore, this assay endpoint can be referred to as a primary readout, because this assay has produced multiple assay endpoints where this one serves a enzymatic activity function. To generalize the intended target to other relatable targets, this assay endpoint is annotated to the kinase intended target family, where the subfamily is receptor tyrosine kinase.
as §1

[9] = biological target: human MAP Kinase-Activated Protein Kinase 2 (MAPKAPK2), MAPKAPK2 (gene 9261) (UniProt P49137); experiment: NVS_ENZ_hMAPKAPK2: NovaScreen (NVS) Enzymatic Assay for human MAP Kinase-Activated Protein Kinase 2 (MAPKAPK2) (AID 2283178)
Chain of human MAP Kinase-Activated Protein Kinase 2 (MAPKAPK2), MAPKAPK2 (gene 9261) (P49137 whole entry, looked up): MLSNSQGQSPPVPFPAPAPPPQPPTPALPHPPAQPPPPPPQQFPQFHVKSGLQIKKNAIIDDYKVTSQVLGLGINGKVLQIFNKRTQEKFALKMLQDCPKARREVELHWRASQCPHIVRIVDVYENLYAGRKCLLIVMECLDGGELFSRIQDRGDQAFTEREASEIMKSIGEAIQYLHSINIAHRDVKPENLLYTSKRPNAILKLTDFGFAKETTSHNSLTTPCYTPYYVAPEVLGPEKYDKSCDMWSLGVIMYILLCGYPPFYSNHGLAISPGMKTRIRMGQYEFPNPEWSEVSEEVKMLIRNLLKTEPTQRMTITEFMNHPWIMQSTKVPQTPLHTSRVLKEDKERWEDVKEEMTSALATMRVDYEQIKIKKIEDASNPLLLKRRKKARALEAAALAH
Outline: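 Chemicals screened in duplicate at 25 uM, then to 50 uM top concentration in concentration-response, against recombinant human MAPKAPK2; substrate conversion read 1 hr post-dosing by fluorescence after electrophoretic mobility-shift separation, loss-of-signal relative to DMSO.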

[10] = biological target: human LYN Proto-Oncogene, Src family Tyrosine Kinase (LynA), LYN (gene 4067) (UniProt P07948); experiment: NVS_ENZ_hLynA: NovaScreen (NVS) Enzymatic Assay for human LYN Proto-Oncogene, Src family Tyrosine Kinase (LynA) (AID 2283173)
Chain of human LYN Proto-Oncogene, Src family Tyrosine Kinase (LynA), LYN (gene 4067) (P07948 whole entry, looked up): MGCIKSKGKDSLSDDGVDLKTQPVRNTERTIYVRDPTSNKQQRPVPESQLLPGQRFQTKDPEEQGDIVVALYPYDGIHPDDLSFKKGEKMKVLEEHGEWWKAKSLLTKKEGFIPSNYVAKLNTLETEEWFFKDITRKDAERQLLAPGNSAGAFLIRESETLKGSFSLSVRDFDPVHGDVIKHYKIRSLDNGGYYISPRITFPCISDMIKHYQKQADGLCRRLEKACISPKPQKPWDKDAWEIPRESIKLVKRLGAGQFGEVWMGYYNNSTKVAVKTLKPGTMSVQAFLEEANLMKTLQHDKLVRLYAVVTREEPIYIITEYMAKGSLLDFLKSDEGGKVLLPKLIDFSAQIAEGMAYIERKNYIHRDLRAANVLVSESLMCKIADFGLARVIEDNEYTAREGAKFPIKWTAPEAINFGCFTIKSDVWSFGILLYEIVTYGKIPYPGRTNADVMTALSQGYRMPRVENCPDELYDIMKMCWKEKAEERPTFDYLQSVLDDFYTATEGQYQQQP
Outline: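 Recombinant kinase with fluorescent substrate; product separated from substrate by electrophoretic mobility shift and read 1 h after dosing. Duplicate screen at 25 uM, then concentration-response up to 50 uM; activity scored as signal loss against DMSO.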

`COc1cnc(OC)n2nc(NS(=O)(=O)c3c(OCC(F)F)cccc3C(F)(F)F)nc12` was tested, and the outcome [1] was “inactive”.

For `CCOP(=S)(OCC)SCn1c(=O)oc2cc(Cl)ccc21`, the outcome [2] was “inactive”.

`C=CCC1=C(C)[C@@H](OC(=O)[C@@H]2[C@@H](C=C(C)C)C2(C)C)CC1=O` was tested, and the outcome [3] was “inactive” and the outcome [1] was “inactive”.

With `CCCC1COC(Cn2cncn2)(c2ccc(Cl)cc2Cl)O1` (centres undefined) the AC50 [4] was 6.45 µM (active).

In the case of `CO/C=C(/C(=O)OC)c1ccccc1Oc1cc(Oc2ccccc2C#N)ncn1`, the outcome [5] is reported as “inactive”, the outcome [6] is reported as “inactive” and the outcome [7] is reported as “inactive”.

In the case of `N#Cc1cc(Br)c(O)c(Br)c1`, the outcome [2] is reported as “inactive”.

`COc1nc(C)nc(NC(=O)NS(=O)(=O)c2ccccc2CCC(F)(F)F)n1` was tested, and the outcome [8] was “inactive” and the outcome [2] was “inactive”.

In the case of `CNC(=S)S`, the outcome [1] is reported as “inactive”, the outcome [9] is reported as “inactive” and the outcome [8] is reported as “inactive”. The outcome [2] was “inactive” and the outcome [7] was “inactive”.

With `CC(C)C1(C)N=C(c2nc3ccccc3cc2C(=O)O)NC1=O` (centres undefined) the outcome [4] was “inactive”.

For `COc1ccc(C(c2ccc(OC)cc2)C(Cl)(Cl)Cl)cc1`, the outcome [1] was “inactive” and the outcome [2] was “inactive”.

`CCCCNC(=O)OCC#CI` was tested, and the outcome [10] was “inactive”.

For `CN(C)C(=S)SSC(=S)N(C)C`, the outcome [8] was “inactive”.

With `CCCN(CCC)c1c([N+](=O)[O-])cc(S(N)(=O)=O)cc1[N+](=O)[O-]` the outcome [8] was “inactive”.

In the case of `C=CCC1=C(C)C(OC(=O)C2C(C=C(C)C)C2(C)C)CC1=O` (centres undefined), the AC50 [4] is reported as 8.92 µM (active).

In the case of `N#Cc1nn(-c2c(Cl)cc(C(F)(F)F)cc2Cl)c(N)c1S(=O)C(F)(F)F` (centres undefined), the outcome [7] is reported as “inactive”.

`O=C(O)c1nc(Cl)ccc1Cl` was tested, and the outcome [7] was “inactive”.

For `COC(=O)C=C(C)OP(=O)(OC)OC`, the outcome [7] was “inactive”.

`CCNc1nc(Cl)nc(NCC)n1` was tested, and the outcome [1] was “inactive” and the outcome [6] was “inactive”.

For `COC(=O)c1ccccc1C(=O)OC`, the outcome [10] was “inactive”.
